Screen size: about 410,000 compounds; about 7,200 (1.8%) were called active. Entries that show only a call come without a potency. Not shown: some 7% with an inconclusive outcome. The call rests on the fitted dose curve; in most records, active means well fitted activation curve with a large enough effect; inconclusive means small, poorly fitted or top-dose-only effect, or another doubt; inactive means no such curve, though single readings can be large or run the other way. The sample as a whole holds a higher share of actives than the screen did.
Potency means the concentration at half of the fitted maximal effect.

The assay is described as follows: qHTS of TDP-43 Inhibitors. Further: nearly all actives have a fitted effect of over 50% in size. To be noted: TDP-43 expressing yeast growth rescue, BacTiter-Glo, 24 h; series mostly up to 46.1 µM. In short, it runs like this: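 Yeast expressing TDP-43 (pregrown in raffinose, seeded at OD600=0.02 in galactose medium) exposed to compounds 24 hr at 30 deg C. Growth read by BacTiter-Glo luminescence; rescue of toxicity appears as increased signal.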
Consider `CC(C)(C)NC(=O)NC(=O)COC(=O)Cc1ccc(Cl)cc1Cl`, for which the Potency is 35.5 µM (active).
As for `CCOc1ccccc1C(=O)NC1(C(F)(F)F)NC(=O)N(CCc2ccc(OC)c(OC)c2)C1=O` (stereo not given), the Potency entry is “inactive”.
The same measure, in the same setting: under `COc1ccc(NC(=O)CSc2nccn2C2CCCC2)cc1OC` stands “inactive”; under `O=C(NCc1ccccc1)c1cc(-c2cccc(Cl)c2)on1`, “inactive”.
The same measure, in the same setting: in the case of `Cc1ccc(NC(=O)COc2coc(CN3CCc4ccccc4C3)cc2=O)cc1Cl` it was “inactive”; in that of `COc1ccccc1-c1n[nH]nc1C1=CC(=O)CC(C)(C)C1`, “inactive”; in that of `Cc1ccc(N2CCN(c3ccc([N+](=O)[O-])cn3)CC2)c(C)c1`, “inactive”.
Still for that read-out and setting: in the case of `O=S(=O)(NCC1OCCc2ccccc21)c1ccccc1` (stereo not given) it was 10 µM (active).
On to `COc1ccc(Cn2ccnc2SCC(=O)NCc2ccco2)cc1`, for which the Potency result is “inactive”.
Same read-out and setting: in the case of `CC(C)OCCCn1c(SCC(=O)c2ccccc2)nc2c(sc3ccccc32)c1=O` it was “inactive”.
For `CC(C)(C)c1ccc(C(=O)Nc2ccc3c(c2)CCCN3C(=O)c2cccs2)cc1`, the growth rescue (activation) was 18.3% [at 9.22 µM] (inactive).
As to `Cc1ccc(NC(=O)C(=O)NCC(c2cccnc2)N2CCOCC2)cc1` (stereo not given), the Potency entry was “inactive”.
Still for that read-out and setting: in the case of `CCOc1ccccc1NC(=O)c1ccc2c(c1)CCN2S(=O)(=O)c1ccc(C)cc1` it was “inactive”; in that of `C=CCNc1nc(C)nc(OC)n1`, “inactive”.
Same read-out and setting: under `COCCNc1nc(-c2ccccc2)nc2c1oc1ccccc12` stands 12.6 µM (active).
Consider `COc1ccccc1Nc1c2c(nc3ccc(NC(=O)/C=C/c4cc(OC)c(OC)c(OC)c4)cc13)CCCC2`, for which the Potency result was “inactive”.
In the case of `Cc1cc(NC(=O)c2cc(-c3cccs3)on2)nn1Cc1ccc(Cl)cc1`, the Potency entry was “inactive”.
Same read-out and setting: under `COc1ccccc1CNc1nc2ccc(Cl)cc2n2cnnc12` stands “inactive”.
For the molecule `CCOc1cc2[nH]c(=O)n(Cc3ccc(C(=O)NCCN(CC)CC)cc3)c(=O)c2cc1OCC`, the growth rescue (activation) was 25.5% [at 9.22 µM] (inactive).
Turning to `N/C(Cc1ccc([N+](=O)[O-])cc1)=N\OC(=O)C1CCCCC1`, the Potency was 20 µM (active).
On to `CCOc1ccccc1CNC(=O)c1ccc2c(c1)nc1n2CCC(C)C1` (stereo not given), for which the Potency result is “inactive”.
The same measure, in the same setting: in the case of `CCC(=O)Nc1ccc2nc(SCC(=O)N3CCc4ccccc43)sc2c1` it was “inactive”.
As for `Cn1c(=O)c(C(=O)O)nn(-c2ccccc2)c1=O`, the Potency result is “inactive”.
Same read-out and setting: under `CCOC(=O)C1CCN(CCC(=O)Nc2cccc(C)c2)CC1` stands “inactive”.
Consider `COC(=O)c1c(NC(=O)C(C)Oc2ccc(Cl)c(C)c2)sc(C)c1C` (stereo not given), for which the Potency entry was “inactive”.
On the same count and under the same terms, under `Cc1nn2c(=O)cc(COC(=O)c3cccc(NC(=O)COc4ccccc4Cl)c3)nc2s1` stands “inactive”; under `O=C(Cn1c(=O)n(Cc2ccccc2)c(=O)c2sc3ccccc3c21)Nc1ccccc1F`, “inactive”.
The same measure, in the same setting: in the case of `CCNc1nc(-c2cc3ccccc3o2)cs1` it was 14.1 µM (active); in that of `Cc1ccc2nc(CN3CCN(S(=O)(=O)c4ccc(C)c(C)c4)CC3)oc2c1`, “inactive”.
The same measure, in the same setting: under `CCN(C(=O)Cn1c(=O)nc(-c2ccccc2)c2cc(Cl)ccc21)c1cccc(C)c1` stands “inactive”; under `Cc1nn(-c2ccccc2)c2sc(C(=O)N(Cc3ccco3)C(C)C(=O)NC(C)(C)C)cc12` (stereo not given), “inactive”.
Turning to `Cc1cccc(NS(=O)(=O)c2ccc([N+](=O)[O-])cc2)n1`, the Potency entry was “inactive”.
As to `COc1ccc(Br)cc1CNC(=O)c1cc(=O)[nH]c2ccc(S(=O)(=O)N3CCCC3)cc12`, the Potency result was “inactive”.
The same measure, in the same setting: in the case of `COc1ccc(OC)c(CCNC(=O)c2nn(C)c3c2CS(=O)(=O)c2ccccc2-3)c1` it was “inactive”; in that of `CCc1cccc(-n2nnc(-c3nsc(NC(=O)c4ccc(C)cc4)n3)c2C)c1`, “inactive”.
The same measure, in the same setting: under `COc1ccc(-n2ccn(CC(=O)Nc3ccc(C)c(C)c3)c(=O)c2=O)cc1OC` stands “inactive”; under `CSCc1cc(N2CCOCC2)nc(SCc2ccc(Cl)cc2Cl)n1`, 22.4 µM (active); under `COc1cccc(N2CCN(C3CC(=O)N(c4ccc(Cl)cc4)C3=O)CC2)c1` (stereo not given), “inactive”.
On the same count and under the same terms, in the case of `Cc1ccc(C(=O)N2c3ncnn3C3(CCCCC3)[C@@H]3CCCC[C@@H]32)cc1` it was 22.4 µM (active).
Take `Cc1ccc(C)c(Cn2c(C(=O)O)c(CNCc3cccs3)c3ccccc32)c1`: the Potency entry is “inactive”.
The same measure, in the same setting: in the case of `COc1cc(OC)c(NC(=O)Cc2ccc(-n3c(C)nc4cccnc43)cc2)cc1Cl` it was “inactive”; in that of `Cc1ccc(Cl)cc1NC(=O)CCS(=O)(=O)c1ccc(Br)s1`, “inactive”; in that of `Cc1cc(Cl)ccc1OCc1nc(-c2ccncc2)no1`, 20 µM (active).
`CN(Cc1ccccc1)c1ncnc2onc(-c3ccc(F)cc3)c12`: the Potency is 35.5 µM (active).
As to `CC1=C[C@H]2Cc3cc(C)cc(C)c3S(=O)(=O)[C@@H]2C=C1`, the Potency was 15.8 µM (active).
Same read-out and setting: under `O=C(NCCc1ccc(Cl)cc1)c1ccc2nc(CCc3ccccc3)oc2c1` stands “inactive”; under `CC1=C(C(=O)N2CCN(c3cccc(C(F)(F)F)c3)CC2)C2(CCCCC2)OC1=O`, “inactive”; under `CC(C)c1cccc(-c2csc(C(O)c3ccccc3)n2)c1` (stereo not given), 17.8 µM (active).
Same read-out and setting: under `CCOC(=O)c1c(SCC(=O)Nc2cccc(C)c2C)nc(=O)[nH]c1C` stands “inactive”; under `Cc1ccc(C)c(Cn2c(C)c(CNCc3ccc(F)cc3)c(C(=O)O)c2C)c1`, “inactive”; under `NS(=O)(=O)c1ccc(NC(=O)COc2ccc(S(=O)(=O)NC3CCCCC3)cc2)cc1`, “inactive”.
Still for that read-out and setting: in the case of `Cc1nn2c(=O)cc(COC(=O)c3ccccc3NC(=O)COc3ccccc3C)nc2s1` it was “inactive”.
With `CCOc1ccc(C(=O)NCC(=O)N2CCN(c3ccc(C(F)(F)F)cn3)CC2)cc1`, the Potency entry is “inactive”.
Same read-out and setting: in the case of `O=C(N/N=C\c1cc(Br)c(Br)o1)C1COc2ccccc2O1` (stereo not given) it was 11.2 µM (active); in that of `Cc1ccc(S(=O)(=O)NCc2cn3ccsc3n2)c(C)c1`, “inactive”; in that of `O=C(NC1CC(=O)N(c2ccc(F)cc2)C1)c1ccc(S(=O)(=O)N2CCCC2)cc1` (stereo not given), “inactive”.
Same read-out and setting: in the case of `Fc1ccc(-n2ncc3c(Nc4ccc(Oc5ccccc5)cc4)ncnc32)cc1` it was “inactive”.
On to `CCOC(=O)c1c(C)oc2ccc(N(C(=O)c3ccncc3)S(=O)(=O)c3ccc(CC)cc3)cc12`, for which the Potency entry was “inactive”.
Still for that read-out and setting: in the case of `COc1ccc(C(=O)NC2(C(F)(F)F)NC(=O)N(CCCc3ccccc3)C2=O)c(OC)c1OC` (stereo not given) it was 20 µM (active); in that of `Cc1cc(Cl)ccc1NC(=O)Cc1ccc(NC(=O)N2CCCCc3ccccc32)cc1`, “inactive”.

Values taken from PubChem BioAssay AID652104 (National Center for Advancing Translational Sciences (NCATS), 2013).
